This passage reports binding signal results from article PMC11006913.

Common to all, as to test: PBM; 200 nM protein, PBS
What all share (settings): dsDNA, one strand shown

The target in experiment [1] is T1, NKX2-4 (Homo sapiens, UniProt Q9H2Z4 175-261, P217L).
T1 sequence: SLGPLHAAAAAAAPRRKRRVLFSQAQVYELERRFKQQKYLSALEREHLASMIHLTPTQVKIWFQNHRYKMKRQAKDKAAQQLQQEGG

In experiment [2] the target is T2, SIX6 (Homo sapiens, UniProt O95475 114-200, L167I).
T2 sequence: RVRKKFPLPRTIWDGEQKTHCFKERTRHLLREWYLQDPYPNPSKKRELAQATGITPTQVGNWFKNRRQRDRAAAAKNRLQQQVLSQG

Experiment [3] deals with T3, SIX6 (Homo sapiens, UniProt O95475 114-200, L143V).
T3 sequence: T2 sequence with L30V, I54L

The target of experiment [4] is T4, NKX2-4 (Homo sapiens, UniProt Q9H2Z4 175-261, T231S).
T4 sequence: T1 sequence with L43P, T57S

The target of experiment [5] is T5, SIX6 (Homo sapiens, UniProt O95475 114-200, H141N).
T5 sequence: T2 sequence with H28N, I54L

In experiment [6] the target is T6, SIX6 (Homo sapiens, UniProt O95475 114-200, T165P).
T6 sequence: T2 sequence with T52P, I54L

Experiment [7] concerns the target T7, SIX6 (Homo sapiens, UniProt O95475 114-200, L167M).
T7 sequence: T2 sequence with I54M

In experiment [8] the target is T8, NKX2-4 (Homo sapiens, UniProt Q9H2Z4 175-261).
T8 sequence: T1 sequence with L43P

For experiment [9], the target named is T9, SIX6 (Homo sapiens, UniProt O95475 114-200, L143M).
T9 sequence: T2 sequence with L30M, I54L

The target of experiment [10] is T10, SIX6 (Homo sapiens, UniProt O95475 114-200, L143I).
T10 sequence: T2 sequence with L30I, I54L

Experiment [11] addresses T11, SIX6 (Homo sapiens, UniProt O95475 114-200, T165G).
T11 sequence: T2 sequence with T52G, I54L

For experiment [12], the target named is T12, SIX6 (Homo sapiens, UniProt O95475 114-200, T139Q).
T12 sequence: T2 sequence with T26Q, I54L

In experiment [13] the target is T13, SIX6 (Homo sapiens, UniProt O95475 114-200, T165A).
T13 sequence: T2 sequence with T52A, I54L

The target of experiment [14] is T14, SIX6 (Homo sapiens, UniProt O95475 114-200, L167V).
T14 sequence: T2 sequence with I54V

Experiment [15] concerns the target T15, NKX2-4 (Homo sapiens, UniProt Q9H2Z4 175-261, R246Q).
T15 sequence: T1 sequence with L43P, R72Q

Experiment [16] deals with T16, SIX6 (Homo sapiens, UniProt O95475 114-200).
T16 sequence: T2 sequence with I54L

The target in experiment [17] is T17, SIX6 (Homo sapiens, UniProt O95475 114-200, T165I).
T17 sequence: T2 sequence with T52I, I54L

For experiment [18], the target named is CRX (Homo sapiens, UniProt O43186 26-111).
The target of experiment [19] is CRX (Homo sapiens, UniProt O43186 26-111, E42D).
The target of experiment [20] is CRX (Homo sapiens, UniProt O43186 26-111, R41L).
Experiment [21] addresses HOXA4 (Homo sapiens, UniProt Q00056 201-287, W262R).
The target in experiment [22] is HOXA4 (Homo sapiens, UniProt Q00056 201-287, R217L).
Experiment [23] has as its target HOXA4 (Homo sapiens, UniProt Q00056 201-287).
Experiment [24] addresses HOXA4 (Homo sapiens, UniProt Q00056 201-287, W262F).
Experiment [25] concerns the target NKX2-5 (Homo sapiens, UniProt P52952 125-210).
In experiment [26] the target is PITX2 (Homo sapiens, UniProt Q99697 72-157).
Experiment [27] deals with T18, VENTX (Homo sapiens, UniProt O95231 78-163, R121Q).
T18 sequence: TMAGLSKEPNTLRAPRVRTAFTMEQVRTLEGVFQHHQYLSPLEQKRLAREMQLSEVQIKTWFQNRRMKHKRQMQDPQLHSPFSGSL

In experiment [28] the target is HOXB9 (Homo sapiens, UniProt P17482 171-250, T197M).
The target of experiment [29] is T19, VENTX (Homo sapiens, UniProt O95231 78-163).
T19 sequence: T18 sequence with Q44R

The target in experiment [30] is T20, VENTX (Homo sapiens, UniProt O95231 78-163, Y115F).
T20 sequence: T18 sequence with Y38F, Q44R

The target of experiment [31] is HOXB9 (Homo sapiens, UniProt P17482 171-250).
The target of experiment [32] is HOXB9 (Homo sapiens, UniProt P17482 171-250, R186Q).

Substitutions are numbered along the chain they refer to.

Sequence of CRX (Homo sapiens, UniProt O43186 26-111, R41L) (O43186 26-111 R41L): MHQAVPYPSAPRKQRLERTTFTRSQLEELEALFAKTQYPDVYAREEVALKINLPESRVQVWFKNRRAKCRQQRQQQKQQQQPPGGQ
Sequence of CRX (Homo sapiens, UniProt O43186 26-111) (O43186 26-111): as the sequence (O43186 26-111 R41L) above, with L16R counted along it
Sequence of CRX (Homo sapiens, UniProt O43186 26-111, E42D) (O43186 26-111 E42D): as the sequence (O43186 26-111 R41L) above, with L16R, E17D counted along it
Sequence of HOXB9 (Homo sapiens, UniProt P17482 171-250, T197M) (P17482 171-250 T197M): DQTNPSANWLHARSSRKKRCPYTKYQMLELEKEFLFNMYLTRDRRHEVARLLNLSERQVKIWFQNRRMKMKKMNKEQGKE
Sequence of HOXB9 (Homo sapiens, UniProt P17482 171-250, R186Q) (P17482 171-250 R186Q): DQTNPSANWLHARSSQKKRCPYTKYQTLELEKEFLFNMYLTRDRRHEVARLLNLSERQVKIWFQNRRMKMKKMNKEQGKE
Sequence of HOXA4 (Homo sapiens, UniProt Q00056 201-287, W262F) (Q00056 201-287 W262F): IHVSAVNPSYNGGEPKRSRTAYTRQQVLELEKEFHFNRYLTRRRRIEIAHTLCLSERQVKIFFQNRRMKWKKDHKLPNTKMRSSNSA
Sequence of HOXB9 (Homo sapiens, UniProt P17482 171-250) (P17482 171-250): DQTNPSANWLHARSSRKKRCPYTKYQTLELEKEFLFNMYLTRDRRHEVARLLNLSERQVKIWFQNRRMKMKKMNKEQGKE
Sequence of NKX2-5 (P52952 125-210): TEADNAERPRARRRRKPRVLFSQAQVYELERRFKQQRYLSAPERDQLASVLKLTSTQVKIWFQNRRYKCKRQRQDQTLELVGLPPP
Sequence of HOXA4 (Homo sapiens, UniProt Q00056 201-287, R217L) (Q00056 201-287 R217L): as the sequence (Q00056 201-287 W262F) above, with R17L, F62W counted along it
Sequence of HOXA4 (Homo sapiens, UniProt Q00056 201-287) (Q00056 201-287): as the sequence (Q00056 201-287 W262F) above, with F62W counted along it
Sequence of HOXA4 (Homo sapiens, UniProt Q00056 201-287, W262R) (Q00056 201-287 W262R): as the sequence (Q00056 201-287 W262F) above, with F62R counted along it

Regarding CCCTGCGC, the binding signal is 9.21 upbm affinity estimate (log intensity, higher = more binding, comparable within an allelic series) in [1]; 8.93 upbm affinity estimate (log intensity, higher = more binding, comparable within an allelic series) in experiment [2]; 8.85 upbm affinity estimate (log intensity, higher = more binding, comparable within an allelic series) in [3]; 9.11 upbm affinity estimate (log intensity, higher = more binding, comparable within an allelic series) in experiment [4]; 8.92 upbm affinity estimate (log intensity, higher = more binding, comparable within an allelic series) in experiment [5]; 8.96 upbm affinity estimate (log intensity, higher = more binding, comparable within an allelic series) in experiment [6]. Further, the binding signal was 8.94 upbm affinity estimate (log intensity, higher = more binding, comparable within an allelic series) in experiment [7]; 9.27 upbm affinity estimate (log intensity, higher = more binding, comparable within an allelic series) in experiment [8]; 8.96 upbm affinity estimate (log intensity, higher = more binding, comparable within an allelic series) in experiment [9]; 8.9 upbm affinity estimate (log intensity, higher = more binding, comparable within an allelic series) in experiment [10]; 8.89 upbm affinity estimate (log intensity, higher = more binding, comparable within an allelic series) in [11]; 8.98 upbm affinity estimate (log intensity, higher = more binding, comparable within an allelic series) in experiment [12]. The binding signal in experiment [13] is 8.88 upbm affinity estimate (log intensity, higher = more binding, comparable within an allelic series); in experiment [14] it was 9 upbm affinity estimate (log intensity, higher = more binding, comparable within an allelic series); in [15], 9.27 upbm affinity estimate (log intensity, higher = more binding, comparable within an allelic series); in experiment [16], 8.86 upbm affinity estimate (log intensity, higher = more binding, comparable within an allelic series); in experiment [17], 8.88 upbm affinity estimate (log intensity, higher = more binding, comparable within an allelic series).

For the sequence CCAGTGCA, the binding signal in [18] was 8.15 upbm affinity estimate (log intensity, higher = more binding, comparable within an allelic series); in [19], 8.21 upbm affinity estimate (log intensity, higher = more binding, comparable within an allelic series); in experiment [20] it was 8.38 upbm affinity estimate (log intensity, higher = more binding, comparable within an allelic series).

As for AAATCCAA, the binding signal was 11.2 upbm affinity estimate (log intensity, higher = more binding, comparable within an allelic series) in [18]; 11 upbm affinity estimate (log intensity, higher = more binding, comparable within an allelic series) in experiment [19]; 11 upbm affinity estimate (log intensity, higher = more binding, comparable within an allelic series) in [20].

Turning to TAAGATTA, the binding signal was 12.8 upbm affinity estimate (log intensity, higher = more binding, comparable within an allelic series) in [18]; 12.6 upbm affinity estimate (log intensity, higher = more binding, comparable within an allelic series) in experiment [19]; 12.4 upbm affinity estimate (log intensity, higher = more binding, comparable within an allelic series) in [20].

On to CAGTCCCG, for which the binding signal is 9.58 upbm affinity estimate (log intensity, higher = more binding, comparable within an allelic series) in experiment [1]; 9.96 upbm affinity estimate (log intensity, higher = more binding, comparable within an allelic series) in experiment [21]; 9.49 upbm affinity estimate (log intensity, higher = more binding, comparable within an allelic series) in [4]; 9.67 upbm affinity estimate (log intensity, higher = more binding, comparable within an allelic series) in [8]; 9.95 upbm affinity estimate (log intensity, higher = more binding, comparable within an allelic series) in experiment [22]; 9.91 upbm affinity estimate (log intensity, higher = more binding, comparable within an allelic series) in [23]. Further, the binding signal is 9.57 upbm affinity estimate (log intensity, higher = more binding, comparable within an allelic series) in experiment [15] and 10 upbm affinity estimate (log intensity, higher = more binding, comparable within an allelic series) in experiment [24].

On to ATAAAACC, for which the binding signal is 10.7 upbm affinity estimate (log intensity, higher = more binding, comparable within an allelic series) in experiment [18]; 10.4 upbm affinity estimate (log intensity, higher = more binding, comparable within an allelic series) in experiment [19]; 10.2 upbm affinity estimate (log intensity, higher = more binding, comparable within an allelic series) in [20].

For AGATTATA, the binding signal in experiment [18] is 12.9 upbm affinity estimate (log intensity, higher = more binding, comparable within an allelic series); in experiment [19], 12.8 upbm affinity estimate (log intensity, higher = more binding, comparable within an allelic series); in [20] it was 12.8 upbm affinity estimate (log intensity, higher = more binding, comparable within an allelic series).

For the sequence AATCACTA, the binding signal in [18] was 10.3 upbm affinity estimate (log intensity, higher = more binding, comparable within an allelic series); in [19], 10.2 upbm affinity estimate (log intensity, higher = more binding, comparable within an allelic series); in experiment [20] it was 9.96 upbm affinity estimate (log intensity, higher = more binding, comparable within an allelic series).

Turning to GGTGCTTA, the binding signal in [18] was 11 upbm affinity estimate (log intensity, higher = more binding, comparable within an allelic series); in [19], 10.9 upbm affinity estimate (log intensity, higher = more binding, comparable within an allelic series); in experiment [20], 10.4 upbm affinity estimate (log intensity, higher = more binding, comparable within an allelic series); in experiment [25] it was 10.4 upbm affinity estimate (log intensity, higher = more binding, comparable within an allelic series).

Regarding GGGCGCAC, the binding signal in experiment [18] is 7.78 upbm affinity estimate (log intensity, higher = more binding, comparable within an allelic series); in experiment [19], 7.93 upbm affinity estimate (log intensity, higher = more binding, comparable within an allelic series); in [20], 7.95 upbm affinity estimate (log intensity, higher = more binding, comparable within an allelic series).

For GTAATCCA, the binding signal is 12.9 upbm affinity estimate (log intensity, higher = more binding, comparable within an allelic series) in [18]; 12.9 upbm affinity estimate (log intensity, higher = more binding, comparable within an allelic series) in [26]; 12.7 upbm affinity estimate (log intensity, higher = more binding, comparable within an allelic series) in experiment [20].

Consider CGTATACG, for which the binding signal in experiment [18] was 8.46 upbm affinity estimate (log intensity, higher = more binding, comparable within an allelic series); in [19] it was 8.43 upbm affinity estimate (log intensity, higher = more binding, comparable within an allelic series); in experiment [20], 8.43 upbm affinity estimate (log intensity, higher = more binding, comparable within an allelic series).

As for GGGCTTAA, the binding signal is 12.7 upbm affinity estimate (log intensity, higher = more binding, comparable within an allelic series) in experiment [18]; 12.7 upbm affinity estimate (log intensity, higher = more binding, comparable within an allelic series) in experiment [26]; 12.1 upbm affinity estimate (log intensity, higher = more binding, comparable within an allelic series) in experiment [20].

Take CACCGCGG: the binding signal in [1] is 9.48 upbm affinity estimate (log intensity, higher = more binding, comparable within an allelic series); in experiment [27] it was 8.21 upbm affinity estimate (log intensity, higher = more binding, comparable within an allelic series); in [28] it was 8.56 upbm affinity estimate (log intensity, higher = more binding, comparable within an allelic series); in experiment [29] it was 8.03 upbm affinity estimate (log intensity, higher = more binding, comparable within an allelic series); in [4] it was 9.5 upbm affinity estimate (log intensity, higher = more binding, comparable within an allelic series); in experiment [30], 8.12 upbm affinity estimate (log intensity, higher = more binding, comparable within an allelic series). The binding signal in experiment [8] is 9.48 upbm affinity estimate (log intensity, higher = more binding, comparable within an allelic series); in experiment [31], 8.55 upbm affinity estimate (log intensity, higher = more binding, comparable within an allelic series); in experiment [15] it was 9.54 upbm affinity estimate (log intensity, higher = more binding, comparable within an allelic series); in experiment [32], 8.55 upbm affinity estimate (log intensity, higher = more binding, comparable within an allelic series).
